Assay outcomes (PubChem BioAssay)
MITF inh = human MITF inhibition, primary screen; O75030; AlphaScreen MITF homodimerization, bead proximity signal; inhibition, % at 2.6 µM; hit rate 0.91% among 650,000; in the data active = inhibition above about 50%;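 note: 0% = vehicle wells with protein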
FBW7 activator = activators of human E3 ligase FBW7; Q969H0; hit rate 0.13% among 650,000; normalized activity (activation), % at 26.1 µM; AlphaScreen FBW7–phospho-cyclin E peptide binding, activator screen; AID 1259310; in the data active = normalized activity above about 1.9%;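 note: purified mutant Fbw7 with reduced substrate affinity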
Target sequence (Q969H0 whole entry, looked up): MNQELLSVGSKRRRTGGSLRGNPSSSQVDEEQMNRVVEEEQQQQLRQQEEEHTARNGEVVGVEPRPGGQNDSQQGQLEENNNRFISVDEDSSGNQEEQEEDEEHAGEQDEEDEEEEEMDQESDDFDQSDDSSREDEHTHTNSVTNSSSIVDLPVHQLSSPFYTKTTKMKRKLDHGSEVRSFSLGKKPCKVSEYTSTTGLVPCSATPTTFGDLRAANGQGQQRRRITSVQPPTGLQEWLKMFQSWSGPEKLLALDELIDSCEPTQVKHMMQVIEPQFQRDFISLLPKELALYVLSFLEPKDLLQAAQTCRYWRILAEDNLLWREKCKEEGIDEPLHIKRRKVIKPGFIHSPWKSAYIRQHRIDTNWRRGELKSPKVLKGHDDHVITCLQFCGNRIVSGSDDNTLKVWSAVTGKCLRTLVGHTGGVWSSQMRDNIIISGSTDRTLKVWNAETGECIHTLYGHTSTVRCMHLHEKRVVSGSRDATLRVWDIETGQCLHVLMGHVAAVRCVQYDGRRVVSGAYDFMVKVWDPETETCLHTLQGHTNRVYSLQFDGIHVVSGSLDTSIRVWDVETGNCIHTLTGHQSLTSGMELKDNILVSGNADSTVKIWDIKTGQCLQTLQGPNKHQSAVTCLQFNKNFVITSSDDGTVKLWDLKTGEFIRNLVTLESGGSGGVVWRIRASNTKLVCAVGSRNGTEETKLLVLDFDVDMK
GPR151 activ = human GPR151 activation | AID 1508602 | Q8TDV0 | PathHunter beta-arrestin GPR151 cells, luminescence | activation, % at 11.2 µM | hit rate 1% among 650,000; in the data active = activation above about 4.9%;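 note: 0% = median of compound wells and 100% = cells with positive control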
TEAD-YAP block = TEAD-YAP interaction inhibition | HEK-TIYL cells, TEAD-Gal4/YAP UAS-luciferase luminescence | inhibition, % at 9.12 µM | hit rate 1.4% among 640,000 | AID 1259422; in the data active = inhibition above about 32%;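 note: 0% = median of test compound wells and 100% = reference inhibitor wells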
Starred values were filed as active, the others as inactive; i = inactive. Compounds with a hit are over-represented: about 3.5% of the library has one in this group of screens.

SMILES	MITF inh	FBW7 activator	GPR151 activ	TEAD-YAP block
CC1=C(C(=O)Nc2c(F)cccc2F)C(c2ccc(N(C)C)cc2)C2=C(CC(C)(C)CC2=O)N1 (stereo not given)	2.4	0.0	1.6	10.6
COc1cc(S(=O)(=O)Nc2cccc3cn[nH]c23)ccc1F	-6.2	0.3	-0.6	52.4*
CCOC(=O)c1[nH]c(C)c(C(=O)CCCCC(=O)OC)c1C	-2.6	-0.1	-0.5	-9.6
CCOc1cc([N+](=O)[O-])ccc1NC(=O)CC1Sc2ccccc2NC1=O (stereo not given)	3.8	0.1	-0.1	57.8*
Cc1ccc(F)cc1Nc1ncnc(N)c1[N+](=O)[O-]	17.3	2.1*	-1.3	-0.7
O=C(Nc1nccs1)c1ccc(OCc2ccc3ccccc3n2)cc1	-3.6	5.6*	0.0	-20.6
COc1ccc(OC)c(NS(=O)(=O)c2ccc3[nH]c4c(c3c2)CCCC4)c1	-2.1	-0.1	2.0	35.4*
O=C(O)c1ccc(N/N=C/c2c(F)cccc2Cl)cc1	1.6	0.0	-8.3	36.1*
CC(C)(c1ccccc1)c1ccc(OCCCNCCN)cc1	-1.7	-0.1	1.0	8.7
CN(C)CCCN(CCCN(C)C)Cc1ccc(Cl)cc1	37.3	-0.1	0.2	-7.8
CCCCN(CC)C(=O)NCc1noc2ccccc12	-20.8	-0.1	0.2	-1.7
O=C(OCC(=O)N1CCCCCC1)c1cc(O)c(O)c(O)c1	90.7*	-0.2	0.9	-1.9
Nc1nc(Nc2ccc(Cl)cc2)nc2ccccc12	10.2	0.4	-7.5	52.1*
COc1ccc(C)cc1S(=O)(=O)N1CCN(c2ccc(-c3ccncc3)nn2)CC1	7.7	0.3	-2.4	0.8
CCOc1cc(C(=O)Nc2ccccc2C(N)=O)cc(OCC)c1OCC	-5.5	0.0	-0.2	36.9*
CS(=O)(=O)n1c(=O)oc2cc([N+](=O)[O-])ccc21	23.9	0.0	-0.7	-10.1
CCOC(=O)c1c(NC(=O)C2C3C=CC(C3)C2C(=O)O)sc2c1CC(C)CC2 (stereo not given)	-3.8	-0.4	-0.3	36.9*
CCOC(=O)c1ccc2c(c1)C(=O)N(c1cccc(N)c1)C2=O	5.8	0.0	-0.2	3.3
O=C(C1CC1)N1CCc2ccc(NS(=O)(=O)c3ccc4c(c3)OCCO4)cc21	14.7	0.3	1.7	48.1*
CCN1/C(=C/c2ccc3ccccc3[n+]2CC)Sc2ccc(OC)cc21	17.5	-0.1	1.2	90.0*
Cc1c(C(=O)N2CCN(c3ccc(Cl)cc3[N+](=O)[O-])CC2)oc2ccc(Cl)cc12	0.1	0.1	1.0	14.3
COc1cc(C)c(S(=O)(=O)N2CCc3ccccc32)cc1C	13.1	0.2	0.3	50.4*
CCS(=O)(=O)c1ncc(Cl)c(C(=O)Nc2ccccc2C(F)(F)F)n1	23.0	0.3	-1.3	35.2*
CCN(Cc1ccncc1)C1CCN(c2ccc(CC(=O)NCc3ccccc3)cc2)CC1	15.5	0.4	-0.6	41.2*
Cc1ccc(/C=N/NC(=O)COc2ccccc2C)cc1	-3.5	0.1	-1.1	49.6*
SMILES	MITF inh	FBW7 activator	GPR151 activ	TEAD-YAP block
COc1ccc2cc3c(N)nn(C(=O)c4ccccc4F)c3nc2c1	3.9	-0.1	-0.1	55.0*
CC(=O)Oc1ccc(C2Nc3c(C(=O)O)cccc3C3C=CCC32)cc1 (stereo not given)	66.0*	-1.0	0.1	10.3
Cc1ccc(-c2cc(C(=O)Nc3ccccc3Cl)c3ccccc3n2)cc1	14.7	0.2	-0.3	1.8
COc1ccccc1OCC(=O)N/N=C/c1ccccc1	6.0	-0.1	0.3	-1.0
Cc1ncn(-c2ccc(Nc3ncc4cccc(-c5cccc(N6CCOCC6)c5)c4n3)cc2)n1	16.2	0.0	0.4	39.4*
CCc1nc(C)ccc1OCC(=O)NCCO	-6.7	0.0	2.4	-4.1
Cc1sc(NC(=O)COc2ccccc2)c(C(N)=O)c1-c1ccccc1	3.7	0.1	-0.1	74.9*
O=C(Nc1sc2c(c1C(=O)O)CCCCC2)c1ccccc1F	10.9	0.2	-7.9	56.4*
CCOC(=O)CSC1=C(C#N)C(c2ccc(C)s2)CC(=O)N1 (stereo not given)	19.6	0.0	-1.4	53.9*
COc1ccc(/C=N\NC(=O)C2=NNC(=O)C2C)cc1 (stereo not given)	7.3	-0.3	-0.7	36.0*
CCc1c(C)nc2ncnn2c1N1CCC(C(=O)Nc2ccc(C)cc2)CC1	8.7	-0.1	-0.7	11.8
O=C1CC(c2ccccc2OCc2ccccc2)c2cc3c(cc2N1)OCO3 (stereo not given)	-0.2	-0.1	-0.9	5.3
CCCNc1nc(N(CC)CC)nc(N2CCN(c3ccccn3)CC2)n1	5.0	-0.1	3.0	5.6
Cc1ncc(CN2CCC(Oc3cccc(C(=O)NCc4ccccn4)c3)CC2)s1	-1.4	0.0	-0.5	5.2
CCOC(=O)C1=C(C)N=c2s/c(=C\c3ccc(Cl)cc3Cl)c(=O)n2C1c1ccc(N(C)C)cc1 (stereo not given)	2.3	0.0	0.2	3.1
CNC(=O)OCc1ccc(-c2ccc(C)cc2)o1	0.6	-0.8	-0.5	-26.1
N#CC1=C(N)Oc2ccc3ccccc3c2C1c1ccccc1F (stereo not given)	-9.8	0.4	-0.6	52.2*
CC(/C=c1\sc2nc3ccccc3n2c1=O)=C\c1ccccc1	11.3	-0.1	0.0	-8.4
Nc1nc(SCC(=O)NC2CCCCC2)nc2sc3c(c12)CCCC3	7.0	0.6	-1.9	53.4*
c1cn(CCCNc2cc(-c3ccc(OC4CCCCO4)cc3)ncn2)cn1 (stereo not given)	20.1	0.0	-1.0	49.8*
O=C(COc1ccccc1Br)Nc1nccs1	12.8	-0.1	-8.8	75.0*
N#CC(C#N)=C1C=CC=CN1/C(=C\c1ccccc1)C(=O)c1ccccc1	12.1	0.8	1.0	-5.0
O=C1C(C=NCc2cccnc2)=C(O)c2ccccc21	5.3	-0.3	-0.4	38.5*
CC(C)Oc1ccc(C2CC(=O)NC3=C2C(=O)CCC3)cc1 (stereo not given)	7.5	-0.1	0.7	7.6
CCOC(=O)C1(Cc2ccc(Cl)cc2)CCN(CC)CC1	11.4	0.2	-0.4	-3.9
SMILES	MITF inh	FBW7 activator	GPR151 activ	TEAD-YAP block
CCOc1cc(C(=O)Nc2sccc2C(=O)N2CCOCC2)cc(OCC)c1OCC	3.2	1.0	0.6	19.9
Cc1cc(C2C(C#N)=C(N)N(c3ccccc3Cl)C3=C2C(=O)CCC3)c(C)s1 (stereo not given)	6.6	0.3	-2.1	4.0
COC(=O)C1CC(=O)N(Cc2ccccc2)C12CCN(Cc1ccccc1C)CC2 (stereo not given)	-2.5	0.0	0.2	9.5
CC(=O)N/C(=N\c1nc(C)cc(C)n1)Nc1cccc(C)c1	12.7	1.1	-0.2	3.0
O=C(O)CCC(=O)Nc1cccc(-c2nc3cc4ccccc4cc3[nH]2)c1	-29.9	0.0	-5.5	33.9*
CCn1cc(/C=C/c2nc(O)c([N+](=O)[O-])c(=O)[nH]2)c2ccccc21	6.0	0.0	0.5	-4.7
COc1ccc(CC(=O)N2CCN(c3cccc(C)c3C)CC2)cc1	17.6	0.2	0.5	15.8
Cc1nc2c3ccccc3nc(SCC(=O)Nc3ccc(Br)cc3)n2n1	5.2	-0.1	-0.5	4.0
